For part of these data: Potency and affinity values are given separately.
How the values were obtained:
Design in all cases: scale not given: direction of the effect not stated beside the values
[1] = molecular target: Protein translocase subunit SecA (Escherichia coli (strain K12)) (UniProt P10408); test: Assay to Identify E. coli SecA ATPase Inhibitors; format: functional; details: 30 µM
[2] = molecular target: T1, Ubiquitin-activating enzyme e1, putative (Leishmania donovani (strain BPK282A1)) (UniProt E9BSI1); test: Leishmania donovani Ubiquitin Activating Enzyme (LdE1); format: functional; details: 30 µM
T1 sequence (whole entry): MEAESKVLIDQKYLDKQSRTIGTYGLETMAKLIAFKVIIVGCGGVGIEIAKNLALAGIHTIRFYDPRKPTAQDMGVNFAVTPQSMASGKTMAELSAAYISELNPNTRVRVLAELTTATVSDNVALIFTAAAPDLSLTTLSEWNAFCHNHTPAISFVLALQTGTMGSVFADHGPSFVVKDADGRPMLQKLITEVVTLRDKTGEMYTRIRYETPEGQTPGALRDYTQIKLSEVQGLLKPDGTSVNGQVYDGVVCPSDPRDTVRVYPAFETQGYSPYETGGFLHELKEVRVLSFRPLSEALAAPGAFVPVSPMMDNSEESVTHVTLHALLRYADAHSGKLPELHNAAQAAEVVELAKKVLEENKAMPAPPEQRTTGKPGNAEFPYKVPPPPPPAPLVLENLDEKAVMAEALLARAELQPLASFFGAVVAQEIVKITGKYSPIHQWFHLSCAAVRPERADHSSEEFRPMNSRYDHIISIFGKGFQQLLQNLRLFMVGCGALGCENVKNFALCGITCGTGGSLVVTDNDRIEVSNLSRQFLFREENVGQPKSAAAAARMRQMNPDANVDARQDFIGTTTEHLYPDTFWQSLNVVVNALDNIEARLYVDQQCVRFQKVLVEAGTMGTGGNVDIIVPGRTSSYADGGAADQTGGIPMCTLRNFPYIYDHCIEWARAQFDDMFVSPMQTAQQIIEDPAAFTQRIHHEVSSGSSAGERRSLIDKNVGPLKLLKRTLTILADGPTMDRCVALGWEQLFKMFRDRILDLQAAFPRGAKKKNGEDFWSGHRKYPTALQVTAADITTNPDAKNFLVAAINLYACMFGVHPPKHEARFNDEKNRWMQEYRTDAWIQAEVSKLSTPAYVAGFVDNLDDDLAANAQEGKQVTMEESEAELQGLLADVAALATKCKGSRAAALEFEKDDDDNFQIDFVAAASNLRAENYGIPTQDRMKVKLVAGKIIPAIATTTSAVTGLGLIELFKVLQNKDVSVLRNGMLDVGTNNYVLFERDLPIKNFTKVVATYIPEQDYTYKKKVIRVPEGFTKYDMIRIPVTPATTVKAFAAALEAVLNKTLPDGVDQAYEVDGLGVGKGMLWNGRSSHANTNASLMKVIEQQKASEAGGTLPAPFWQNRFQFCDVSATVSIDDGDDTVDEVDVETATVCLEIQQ

[3] = molecular target: AMP-activated protein kinase, AMPK (Homo sapiens) (UniProt P54646+O43741+P54619+Q9UGJ0+Q9Y478+Q13131+Q9UGI9); test: AMP-dependent Kinase enzyme assay. An in vitro enzyme assay that detects ADP turnover that is directly proportional to AMPK activity. This uses naive AMPK that is activated during the assay with MK-8722; format: functional; details: 30 µM
[4] = molecular target: Sialic acid-binding Ig-like lectin 9 (Homo sapiens) (UniProt Q9Y336); test: Hs-Siglec9 ALPHAscreen SOP 20170721; details: 10 µM
Sialic acid-binding Ig-like lectin 9 (Homo sapiens), sequence (Q9Y336 whole entry): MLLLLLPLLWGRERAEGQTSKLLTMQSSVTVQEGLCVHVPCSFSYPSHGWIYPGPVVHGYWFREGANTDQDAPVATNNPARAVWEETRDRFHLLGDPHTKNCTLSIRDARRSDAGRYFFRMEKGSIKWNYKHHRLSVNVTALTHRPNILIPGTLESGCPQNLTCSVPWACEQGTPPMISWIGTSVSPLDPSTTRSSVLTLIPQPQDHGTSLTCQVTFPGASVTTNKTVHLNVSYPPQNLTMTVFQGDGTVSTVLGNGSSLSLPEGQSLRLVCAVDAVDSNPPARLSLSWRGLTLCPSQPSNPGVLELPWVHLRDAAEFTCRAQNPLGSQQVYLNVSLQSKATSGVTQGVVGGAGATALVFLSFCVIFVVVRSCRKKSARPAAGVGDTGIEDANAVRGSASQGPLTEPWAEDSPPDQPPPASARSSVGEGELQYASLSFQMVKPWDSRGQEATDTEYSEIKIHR

[5] = test system: Trypanosoma cruzi; test: Trypanosoma cruzi phosphomannomutase and mannose-1-phosphate guanylyltransferase assay; format: functional; details: 10 µM
[6] = molecular target: T2, Arginase-2, mitochondrial (Homo sapiens) (UniProt P78540); test: in vitro enzyme assay to detect the production of urea directly proportional to the activity of Arginase II; format: functional; details: 33.3 µM; also: in the data most compounds retested in dose-response had high values
T2 sequence (whole entry): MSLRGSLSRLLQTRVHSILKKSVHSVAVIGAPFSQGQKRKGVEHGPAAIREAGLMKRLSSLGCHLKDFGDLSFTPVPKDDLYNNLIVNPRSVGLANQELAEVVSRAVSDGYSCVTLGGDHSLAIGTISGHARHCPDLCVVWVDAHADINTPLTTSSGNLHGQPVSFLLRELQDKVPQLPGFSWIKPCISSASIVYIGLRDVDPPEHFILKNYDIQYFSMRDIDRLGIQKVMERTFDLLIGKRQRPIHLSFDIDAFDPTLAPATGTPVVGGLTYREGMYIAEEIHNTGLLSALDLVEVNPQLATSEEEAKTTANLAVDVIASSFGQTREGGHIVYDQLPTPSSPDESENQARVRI

[7] = molecular target: T3, Proteasome subunit beta (Trypanosoma cruzi) (UniProt O96673); test: Trypanosoma cruzi proteasome chymotrypsin-like activity (TcProtChymo) assay.; also: in the data most compounds retested in dose-response had high values; format: functional; details: 9.37 µM
T3 sequence (whole entry): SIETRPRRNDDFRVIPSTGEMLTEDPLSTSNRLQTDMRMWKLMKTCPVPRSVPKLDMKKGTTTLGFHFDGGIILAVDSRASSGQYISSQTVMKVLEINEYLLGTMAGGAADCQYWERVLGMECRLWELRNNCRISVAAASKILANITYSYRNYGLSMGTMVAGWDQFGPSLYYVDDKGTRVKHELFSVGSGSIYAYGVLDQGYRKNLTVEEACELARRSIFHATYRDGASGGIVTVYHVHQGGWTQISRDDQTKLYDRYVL

[8] = organism: Homo sapiens; test: To identify inhibition of the IFN signalling (Jak-Stat) pathway via expression of an eGFP reporter gene under the control of an IFN-stimulated response element (ISRE) containing MxA promoter.; format: functional; details: 30 µM
[9] = molecular target: T4, Tyrosyl-tRNA synthetase, putative (Trypanosoma cruzi (strain CL Brener)) (UniProt Q4DSP6); test: Trypanosoma cruzi tyrosyl tRNA synthetase (TcYRS) _High Tyrosine SOP; format: functional; details: 30 µM; also: in the data most compounds retested in dose-response had high values
T4 sequence (whole entry): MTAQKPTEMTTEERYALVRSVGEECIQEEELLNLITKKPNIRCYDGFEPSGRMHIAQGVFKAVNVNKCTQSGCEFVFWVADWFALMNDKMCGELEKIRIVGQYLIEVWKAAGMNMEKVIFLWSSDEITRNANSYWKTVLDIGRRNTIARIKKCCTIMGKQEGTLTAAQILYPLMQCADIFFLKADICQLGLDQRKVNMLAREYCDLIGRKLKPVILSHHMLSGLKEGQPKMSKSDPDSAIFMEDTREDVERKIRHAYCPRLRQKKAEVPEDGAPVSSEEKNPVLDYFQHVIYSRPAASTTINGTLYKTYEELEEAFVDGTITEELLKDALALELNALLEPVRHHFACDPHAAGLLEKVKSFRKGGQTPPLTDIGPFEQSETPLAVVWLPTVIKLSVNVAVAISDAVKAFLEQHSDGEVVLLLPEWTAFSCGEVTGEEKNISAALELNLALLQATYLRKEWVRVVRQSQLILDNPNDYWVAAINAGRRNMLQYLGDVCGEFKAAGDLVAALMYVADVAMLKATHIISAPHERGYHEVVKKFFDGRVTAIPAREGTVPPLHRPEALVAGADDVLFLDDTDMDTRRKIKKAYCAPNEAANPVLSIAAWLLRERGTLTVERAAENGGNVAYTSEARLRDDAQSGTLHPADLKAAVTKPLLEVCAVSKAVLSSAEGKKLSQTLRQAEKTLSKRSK

[10] = molecular target: T4, Tyrosyl-tRNA synthetase, putative (Trypanosoma cruzi (strain CL Brener)); test: Trypanosoma cruzi tyrosyl tRNA synthetase (TcYRS) SOP; format: functional; details: 30 µM
[11] = molecular target: Chromo domain-containing protein 1 (Saccharomyces cerevisiae (strain ATCC 204508 / S288c) (Baker's yeast)) (UniProt P32657); test: ScCHD-1 Enzyme Inhibition Assay; format: functional; details: 30 µM; also: in the data most compounds retested in dose-response had high values
Chromo domain-containing protein 1 (Saccharomyces cerevisiae (strain ATCC 204508 / S288c) (Baker's yeast)), sequence (P32657 whole entry, the tested form may be a part): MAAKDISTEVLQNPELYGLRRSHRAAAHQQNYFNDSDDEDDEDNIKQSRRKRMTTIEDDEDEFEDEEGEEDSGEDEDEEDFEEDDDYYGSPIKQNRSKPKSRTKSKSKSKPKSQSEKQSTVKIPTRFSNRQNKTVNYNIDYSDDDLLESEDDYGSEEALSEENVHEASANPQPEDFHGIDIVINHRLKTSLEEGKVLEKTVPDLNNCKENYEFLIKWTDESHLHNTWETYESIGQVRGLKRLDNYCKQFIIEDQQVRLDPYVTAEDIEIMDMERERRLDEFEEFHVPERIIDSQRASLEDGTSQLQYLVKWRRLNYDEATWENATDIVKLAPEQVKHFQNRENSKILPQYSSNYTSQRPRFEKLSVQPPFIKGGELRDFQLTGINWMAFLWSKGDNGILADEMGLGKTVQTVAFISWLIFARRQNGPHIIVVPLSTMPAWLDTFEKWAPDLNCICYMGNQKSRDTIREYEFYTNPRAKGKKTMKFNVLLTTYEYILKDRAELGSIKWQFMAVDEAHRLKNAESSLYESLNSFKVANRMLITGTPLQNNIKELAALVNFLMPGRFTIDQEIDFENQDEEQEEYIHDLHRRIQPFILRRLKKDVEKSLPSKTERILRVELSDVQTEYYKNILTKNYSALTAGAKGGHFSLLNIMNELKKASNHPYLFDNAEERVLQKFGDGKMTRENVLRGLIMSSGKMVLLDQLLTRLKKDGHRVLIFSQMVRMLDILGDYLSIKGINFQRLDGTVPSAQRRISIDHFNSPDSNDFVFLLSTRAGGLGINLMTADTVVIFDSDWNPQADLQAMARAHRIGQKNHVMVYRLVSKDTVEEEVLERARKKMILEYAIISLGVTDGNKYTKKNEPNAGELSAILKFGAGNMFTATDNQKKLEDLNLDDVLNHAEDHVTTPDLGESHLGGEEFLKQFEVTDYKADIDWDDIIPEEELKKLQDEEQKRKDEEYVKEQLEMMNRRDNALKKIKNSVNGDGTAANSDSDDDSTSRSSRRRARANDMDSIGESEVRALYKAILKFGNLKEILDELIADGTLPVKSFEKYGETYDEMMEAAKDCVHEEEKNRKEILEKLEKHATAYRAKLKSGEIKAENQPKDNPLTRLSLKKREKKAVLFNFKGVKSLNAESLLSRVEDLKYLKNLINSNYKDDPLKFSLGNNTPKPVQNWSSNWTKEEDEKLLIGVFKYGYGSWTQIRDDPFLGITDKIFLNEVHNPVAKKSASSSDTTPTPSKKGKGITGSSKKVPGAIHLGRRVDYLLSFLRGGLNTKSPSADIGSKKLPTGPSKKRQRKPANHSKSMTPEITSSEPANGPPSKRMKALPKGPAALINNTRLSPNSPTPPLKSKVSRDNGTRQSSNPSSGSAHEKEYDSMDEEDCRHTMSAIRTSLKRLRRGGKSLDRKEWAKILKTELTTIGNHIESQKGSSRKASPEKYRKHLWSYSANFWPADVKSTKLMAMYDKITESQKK

Protein translocase subunit SecA (Escherichia coli (strain K12)), sequence (P10408 whole entry): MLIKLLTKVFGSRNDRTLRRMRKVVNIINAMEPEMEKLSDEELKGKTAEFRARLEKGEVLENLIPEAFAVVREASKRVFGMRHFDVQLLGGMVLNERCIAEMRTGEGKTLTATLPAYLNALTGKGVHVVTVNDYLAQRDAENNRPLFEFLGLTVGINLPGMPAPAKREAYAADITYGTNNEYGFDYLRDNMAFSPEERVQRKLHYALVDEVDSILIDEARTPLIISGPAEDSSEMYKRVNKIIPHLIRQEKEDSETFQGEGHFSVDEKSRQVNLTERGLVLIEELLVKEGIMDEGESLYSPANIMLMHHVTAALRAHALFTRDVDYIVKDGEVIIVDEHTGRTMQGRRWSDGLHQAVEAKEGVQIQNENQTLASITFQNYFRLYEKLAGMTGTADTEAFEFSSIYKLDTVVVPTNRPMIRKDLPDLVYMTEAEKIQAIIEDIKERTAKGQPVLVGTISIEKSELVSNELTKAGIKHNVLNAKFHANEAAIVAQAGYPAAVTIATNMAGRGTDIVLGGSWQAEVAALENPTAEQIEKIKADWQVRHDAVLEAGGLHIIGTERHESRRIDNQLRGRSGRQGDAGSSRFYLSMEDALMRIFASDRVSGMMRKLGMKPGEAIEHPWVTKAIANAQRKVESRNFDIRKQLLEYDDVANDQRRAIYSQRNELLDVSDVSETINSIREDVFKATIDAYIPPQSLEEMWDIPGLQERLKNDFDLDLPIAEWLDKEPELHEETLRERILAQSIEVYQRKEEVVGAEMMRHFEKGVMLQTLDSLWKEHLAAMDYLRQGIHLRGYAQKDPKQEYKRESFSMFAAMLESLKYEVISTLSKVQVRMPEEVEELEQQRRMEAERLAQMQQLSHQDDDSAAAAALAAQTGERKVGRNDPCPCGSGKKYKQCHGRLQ

Structure (SMILES) | Percent Effect [1] [%] | Percent Effect [2] [%] | Percent Effect [3] [%] | Percent Effect [4] [%] | Percent Effect [5] [%] | Percent Effect [6] [%] | Percent Effect [7] [%] | Percent Effect [8] [%] | Percent Effect [9] [%] | Percent Effect [10] [%] | Percent Effect [11] [%]
Cc1nc(N2CCN(C)CC2)ncc1C(=O)N1CCC(O)(CO)CC1 | -6.99 | 5.41 | 51.9 | 4.12 | 2.25 | 0.744 | 0.944 | 9.71 | 6.45 | 13.6 | -3.95
Cc1csc([C@@H]2C[C@@H]3CCN(C(=O)c4cc(C)on4)C[C@H]3O2)n1 | -3.41 | 20.8 | -1.54 | -4.81 | 4.04 | 5.81 | 11.7 | 12.7 | 4.23 | 16.7 | -9.47
CC(CN1CCOCC1)NC(=O)NCc1ccc(Cl)s1 (stereo unspecified) | 0.411 | 10.5 | 7.25 | 0.82 | -2.63 | -2.37 | 15.8 | 5.71 | 8.51 | 20.8 | -3.24
COc1ccc(C(C(=O)O)N2CCCN(C3CCCCC3)CC2)cn1 (stereo unspecified) | -1.53 | 13.5 | -8.59 | 8.33 | 6.55 | -6.2 | 15.5 | -5.05 | 2.15 | 21 | -12.3
O=C(NCc1ccco1)[C@H]1C[C@H]2OCC[C@H]2N(C(=O)c2ccco2)C1 | -4.08 | -2.67 | 12.4 | 1.43 | -3.09 | -50.4 | 12 | -6.88 | -3.12 | -5 | 63.9
CCc1ccc(C(=O)N2CCCC(n3cncn3)C2)o1 (stereo unspecified) | -10.1 | -4.17 | -1.09 | -2.11 | -2.82 | -2.21 | 7.37 | 4.2 | 3.16 | -2.56 | 3.19
COC(=O)c1ccc(N2CCN(CCC(=O)NC(N)=O)C(C)C2)cc1 (stereo unspecified) | -5.21 | 15.8 | -4.81 | 0.77 | -5.51 | -0.719 | -2.45 | 5.46 | 5.42 | 13.6 | 2.67
Cc1nc(C)n(CC2CCCN(CCC(=O)N3CCCCC3)C2)n1 (stereo unspecified) | -1.52 | -2.6 | 7.57 | -4.47 | -4.21 | 5.26 | -0.566 | 20.7 | 0 | 0 | 4.58
O=S(=O)(C1CC1)N1C[C@H]2CCC[C@@]2(COc2ccccn2)C1 | -0.747 | 14.7 | 2.3 | 3.09 | -4.32 | 5.81 | 15.3 | -6.25 | 3.17 | 10.3 | -5.69
CCn1c(NCc2ccco2)nc2c(C)nn(C)c2c1=O | -2.68 | 20 | 4.54 | -6.91 | 3.93 | 92.8 | 22.6 | 7.87 | 9.52 | 17.9 | -14
Cc1occc1C(=O)N1CCC2(CCC2NC(=O)c2ccn(C)c2)CC1 (stereo unspecified) | -5.67 | 8.11 | 3.15 | -1.3 | 4.79 | -3.5 | 12 | -2.79 | 6.49 | 15.4 | 3.75
CCc1ccc(C(=O)N2CCCC(c3noc(CC)n3)C2)o1 (stereo unspecified) | -0.983 | 2.6 | 7.44 | 4.61 | 3.04 | 0.21 | 4.12 | 3.88 | 0.952 | 7.06 | -10.5
CSCc1cccc(S(=O)(=O)NCCCn2ccnc2)c1 | -5.68 | -23.4 | -1.48 | 6.2 | 1.67 | -6.9 | 2.16 | 2.79 | 7.53 | 21 | -1.53
NCC1Cn2nnc(-c3cccc(F)c3)c2CO1 (stereo unspecified) | -1.49 | -20.8 | 2.11 | 0.572 | 8.75 | -1.38 | 7.99 | -8.6 | 3.23 | 3.7 | -4.31
O=C(NC1(c2nnn(CCO)n2)CCCC1)c1ccccc1 | -3.12 | 8 | -5.64 | 17.4 | 3.41 | 17.7 | 1.57 | -6.59 | 6.01 | 16.1 | -4.4
CCc1ccc(CN2CCC3(CC2)CNC(=O)CO3)o1 | -2.61 | 2.7 | 1.59 | -0.0986 | 1.76 | 1.25 | 1.77 | -14.2 | 2.97 | -3.66 | -0.389
CCNC(=O)[C@@H]1C[C@@H](NC(=O)Cc2ccccn2)CN1CCCSC | -5.92 | 0 | 1.44 | -0.868 | -4.37 | -1.2 | 6.42 | 5.01 | 0 | -3.7 | 0.131
CC(C)NC(=O)Nc1ccc(CS(=O)(=O)C(C)(C)C)cc1 | -3.43 | 2.63 | 7.37 | 5.76 | -2.82 | -2.37 | 23.1 | 7.3 | 2.13 | 10.4 | -2.88
O=C(Cc1csc(-c2ccc(Cl)cc2)n1)NC(C(=O)O)c1ccccc1 (stereo unspecified) | -2.32 | -1.33 | 10.5 | 1.1 | -3.73 | -9.68 | 14.6 | 0.509 | 1.06 | -2.56 | -10
O=C(CCCNC(=O)C1CC1)Nc1cnn(-c2ccccc2Cl)c1 | -2.62 | 5.41 | -9.02 | 0.665 | 7.33 | -3.51 | 5.03 | -1.9 | 5.94 | 13.4 | -3.58
Cc1nc(C)n(CC2CCCN(Cc3ccc(C(N)=O)cc3)C2)n1 (stereo unspecified) | -2.97 | 5.2 | 2.61 | -0.0393 | -0.294 | -3.58 | 5.58 | 5.79 | 4.76 | 11.8 | -14.8
